Reference: PMC4336329 (PLoS ONE, 2015)
Among all 310,000 compounds or so, about 14,000 (4.5%) showed an effect of 50% or more. Effects have a minus sign here. The full list was thinned out, with strong results kept by preference.

The molecules below were run against human ether-à-go-go-related gene (hERG) potassium channel (human, UniProt Q12809) (assay: primary screen, population patch clamp on CHO cells stably expressing hERG; higher = less effect of the substance).
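Note: peak tail current of the secondary pulse compared with the same well before compound.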

human ether-à-go-go-related gene (hERG) potassium channel, sequence (Q12809 whole entry, looked up): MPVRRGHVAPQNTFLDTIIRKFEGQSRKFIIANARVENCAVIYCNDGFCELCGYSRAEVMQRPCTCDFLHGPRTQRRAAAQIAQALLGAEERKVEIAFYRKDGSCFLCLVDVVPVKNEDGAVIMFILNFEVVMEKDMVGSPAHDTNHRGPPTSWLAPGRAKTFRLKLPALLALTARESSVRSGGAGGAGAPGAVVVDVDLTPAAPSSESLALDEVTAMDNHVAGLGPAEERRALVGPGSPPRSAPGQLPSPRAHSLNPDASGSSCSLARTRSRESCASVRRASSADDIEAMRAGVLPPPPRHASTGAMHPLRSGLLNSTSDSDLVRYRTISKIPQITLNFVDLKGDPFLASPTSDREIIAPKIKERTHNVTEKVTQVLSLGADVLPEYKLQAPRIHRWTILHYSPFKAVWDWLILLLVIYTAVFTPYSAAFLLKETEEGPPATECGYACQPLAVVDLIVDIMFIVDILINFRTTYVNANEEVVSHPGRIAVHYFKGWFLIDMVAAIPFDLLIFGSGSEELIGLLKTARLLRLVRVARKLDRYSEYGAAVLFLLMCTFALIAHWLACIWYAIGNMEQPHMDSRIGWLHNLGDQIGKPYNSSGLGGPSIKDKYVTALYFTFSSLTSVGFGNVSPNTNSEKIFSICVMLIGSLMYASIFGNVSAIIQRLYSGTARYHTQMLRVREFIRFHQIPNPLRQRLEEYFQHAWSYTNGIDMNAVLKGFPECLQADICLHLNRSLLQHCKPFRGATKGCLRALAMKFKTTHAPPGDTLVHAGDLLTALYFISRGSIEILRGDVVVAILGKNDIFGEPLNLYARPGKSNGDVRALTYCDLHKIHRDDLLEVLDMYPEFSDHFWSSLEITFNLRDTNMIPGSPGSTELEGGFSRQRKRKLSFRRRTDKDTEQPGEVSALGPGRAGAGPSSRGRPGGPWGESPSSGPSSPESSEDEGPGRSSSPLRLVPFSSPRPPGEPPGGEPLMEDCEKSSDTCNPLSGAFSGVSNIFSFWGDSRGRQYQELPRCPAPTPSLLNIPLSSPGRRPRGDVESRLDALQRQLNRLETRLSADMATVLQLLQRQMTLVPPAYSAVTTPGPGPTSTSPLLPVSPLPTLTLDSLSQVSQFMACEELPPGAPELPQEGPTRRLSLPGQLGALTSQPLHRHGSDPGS

Row | Structure (SMILES) | hERG current change (%, negative = inhibition) at 10uM
1 | Cc1cc(O)c(/C=N/Nc2cccc(Cl)c2)c(=O)o1 | 1.55%
2 | CCOc1ccccc1OCCCC(=O)NNC(=O)c1nn(C)c(=O)c2ccccc12 | -20.3%
3 | COc1ccc(OCCN2C(=O)NC3(CCc4ccccc4C3)C2=O)cc1 (centres unmarked) | -49.7%
4 | O=C(N/N=C\c1ccc(-c2ccc([N+](=O)[O-])cc2)o1)C1COc2ccccc2O1 (centres unmarked) | -7.36%
5 | O=C1CN=C(c2ccc(Br)cc2)c2c(sc3c2CCCC3)N1CCN1CCCCC1 | -64.4%
6 | CCn1c(=O)c(C(=O)NNC(=O)c2ccccc2Cl)c(O)c2ccccc21 | 7.09%
7 | COc1ccc(C)cc1NC(=O)C(NCC(O)c1ccccc1)c1ccccc1.O=C(O)C(=O)O (centres unmarked) | -21.7%
8 | Oc1oc(-c2ccccc2)nc1C=NCc1ccncc1 | -7.6%
9 | Cc1cc2nc(C)n(CCCN)c2cc1C.Cl | -0.0557%
10 | Nc1ccccc1SSc1ccccc1N | 27.7%
11 | COc1ccc(N(Cc2ccccc2)S(=O)(=O)c2cc(C(=O)O)ccc2Cl)cc1 | 5.3%
12 | Cc1ccccc1OCc1nnc2n1CC(C)S2 (centres unmarked) | 7.43%
13 | COc1ccc(-n2c(-c3ccc(Cl)cc3)c[n+]3c2CCc2ccccc2-3)cc1.[Br-] | -78.4%
14 | Cc1ccc(S(=O)(=O)Cn2nnnc2C(C(C)C)N2CCC(C(N)=O)CC2)cc1 (centres unmarked) | 19%
15 | O=C(c1cc2ccccc2o1)N1CCN(S(=O)(=O)/C=C/c2ccccc2)CC1 | -30.8%
16 | CCOC(=O)C(CSCc1ccccc1)NC(=O)OC(C)(C)C (centres unmarked) | -14.8%
17 | CCCc1nc2oc3c(OCC)ncnc3c2c2c1COC(C)(C)C2 | -13.2%
18 | Cc1cccc(CN2CCC(CNC(=O)C3CCCN(S(=O)(=O)c4cnc[nH]4)C3)CC2)c1 (centres unmarked) | -1.13%
19 | COc1cccc(NC(=O)c2ccc[n+](C)c2)c1.[I-] | 18.2%
20 | CC1CCN(CC(=O)Nc2ccccc2-c2ccccc2)CC1 | -25.1%
21 | O=C(CCc1nnc2ccc(N3CCC4(CC3)OCCO4)nn12)N1CCCCC1 | 16.7%
22 | Cc1ccc(S(=O)(=O)c2cnc(-c3ccccc3)nc2N2CCCCC2)cc1 | 25.7%

Row | Structure (SMILES) | hERG current change (%, negative = inhibition) at 10uM
23 | Fc1ccc(COc2ccccc2-c2ccnc3ncnn23)cc1 | -6.51%
24 | CC(/C=N\NC(=O)CN1CCN(S(=O)(=O)c2ccc(C)cc2)CC1)=C\c1ccccc1 | -68.1%
25 | O=C(O)C(=O)O.O=C(c1cccs1)N1CCN(Cc2ccncc2)CC1 | -5.94%
26 | CCCCCCCN1C(Nc2ccccc2)=NC[C@@H]1CC(C)C | -73.7%
27 | CCOC(=O)N1CCC(Nc2c(OCC)c(=O)c2=O)CC1 | 3.96%
28 | COCCn1cnnc1SCC(=O)Nc1cccc(S(=O)(=O)N2CCCCCC2)c1 | -60.3%
29 | CCOC(=O)C(c1ccccc1)N1CCN(c2ccc(OC)cc2)CC1 (centres unmarked) | 4.91%
30 | COc1ccc2ncc(S(=O)(=O)c3ccccc3)c(N3CCC4(CC3)OCCO4)c2c1 | -63.3%
31 | COc1ccc(CCNC(=O)c2cccs2)cc1 | 10.9%
32 | Cc1oc2c(CN3CCCCC3C)c(O)ccc2c(=O)c1-c1ccccc1 (centres unmarked) | -27.6%
33 | CC1Sc2ccc(S(=O)(=O)NCCc3ccccc3)cc2NC1=O (centres unmarked) | 12.5%
34 | COc1cc(C(c2c(C)n(C)n(-c3ccccc3)c2=O)c2c(C)n(C)n(-c3ccccc3)c2=O)cc(Br)c1O | 13.7%
35 | N#Cc1cc2ccccc2nc1SCC(=O)Nc1ccc(S(=O)(=O)N2CCCC2)cc1 | 6.03%
36 | CC(C)COc1ccc(C(=O)OCC(=O)N(C)CC(=O)Nc2ccc(F)cc2)cc1 | 6.57%
37 | O=C(CCN1C(=O)COc2ccccc21)N1CCCCC1 | -6.49%
38 | O=C(Nc1ccccc1)C(=O)Nc1ccc2c(c1)N(C(=O)C1CC1)CCC2 | -5.26%
39 | CN1CCCN(C(=O)c2cc(-c3ccc(Cl)c(Cl)c3Cl)nc3ccccc23)CC1.Cl | -69%
40 | CCc1nn(CCCN2CCN(c3cccc(Cl)c3)CC2)c(=O)n1CCOc1ccccc1 | -63.2%
41 | CN1CCN(C(=O)/C(=C\c2cccc([N+](=O)[O-])c2)NC(=O)c2cccs2)CC1 | -25.4%
42 | CC1CCN(CCOCCOc2ccccc2-c2ccccc2)CC1 | -57.2%
43 | CC1CN(C(=O)CCC(=O)NCc2ccccc2)c2cc(Cl)ccc2O1 (centres unmarked) | -11.5%
44 | Fc1ccc(-n2cc(CNCCc3ccccn3)c(-c3ccccc3Cl)n2)cc1 | -89.9%

Row | Structure (SMILES) | hERG current change (%, negative = inhibition) at 10uM
45 | CCCCCOc1ccc(Cn2ccnc2)cc1[N+](=O)[O-].Cl | -45.4%
46 | CN(C(=O)c1cccnc1)c1nnc(-c2cnccn2)s1 | 8.06%
47 | COc1cccc(-c2nnc(SCC(=O)NCc3ccc4c(c3)OCO4)n2Cc2ccco2)c1 | -49.7%
48 | Cc1ccc(C(=O)c2cc([N+](=O)[O-])ccc2N2CCCCC2)cc1 | -5.08%
49 | CC(C)C1=C2OC(N)=C(C#N)C(C#N)=C2C(C)CC1 (centres unmarked) | 9.98%
50 | COC(C[C@H]1O[C@@H]1C(=O)COCc1ccccc1)OC | 4.27%
51 | CC1CC(C)CN(CCC(=O)Nc2ccc3c(c2)CCC3)C1.Cl (centres unmarked) | -43.6%
52 | O=C(CSc1nc(-c2ccccc2)cc(=O)[nH]1)Nc1ccccc1 | 18%
53 | CS(=O)(=O)c1ccc(C(=O)CN2C(=O)NC3(CCCc4ccccc43)C2=O)cc1 (centres unmarked) | -51.5%
54 | CCOc1ccccc1CNS(=O)(=O)c1cc(-c2cc(C)no2)ccc1OC | -18.4%
55 | COc1cccc(NC(=O)C(NCC(C)(C)CN(C)C)c2ccccc2)c1.O=C(O)C(=O)O (centres unmarked) | -48.4%
56 | CC(=O)c1cccc(NC(=S)NC(=O)c2ccc(C)cc2)c1 | 22.4%
57 | CCOC(=O)C(C)Sc1nnc(CSc2nc3nc(C)cc(C)n3n2)o1 (centres unmarked) | 9.3%
58 | Cc1ccccc1/C=N/NC(=O)Cc1ccc(Cl)cc1 | 17%
59 | Cc1cc(=O)n2nc(N3CCCC(C(=O)NCc4ccc(Cl)cc4)C3)sc2n1 (centres unmarked) | -71.7%
60 | CN1CCN(C(=S)C(=O)NCc2ccccc2)CC1 | -2.07%
61 | CCCOc1ccc(C(=O)Nc2cccnc2)cc1 | 3.01%
62 | Cc1cccc2sc(NNC(=O)c3cc(-c4cccs4)nc4ccccc34)nc12 | 13.4%
63 | CN(Cc1ccccc1Br)C(=O)CN1C(=O)NC2(CCCCCC2)C1=O | -11.1%
64 | Cc1ccc(C(=O)OCC(=O)Nc2ccccc2)cc1NC(=O)c1ccco1 | -4.37%
65 | Brc1cc(Br)c2ncnc(N3CCCCC3)c2c1 | -11.8%
66 | O=C(Nc1ccc(F)c(F)c1)c1ccc(-n2cncn2)c([N+](=O)[O-])c1 | -35.7%

Row | Structure (SMILES) | hERG current change (%, negative = inhibition) at 10uM
67 | CN(C)C(=O)/C(=C\c1ccc(-c2cccc([N+](=O)[O-])c2)o1)NC(=O)c1ccccc1 | -47.9%
68 | Cc1cccc(CN2CCCC(C(=O)c3ccc4c5c(cccc35)CC4)C2)n1 (centres unmarked) | -40.7%
69 | CCOC(=O)C(C(=O)OCC)C1CCS(=O)(=O)C1 (centres unmarked) | 14.4%
70 | CCN(CC(=O)NCc1ccc(F)cc1)Cc1nc2cc(Cl)ccc2c(=O)[nH]1 | -72.6%
71 | O=C(Nc1ccc(Cl)cc1)C1C2C=CC3(O2)C1C(=O)N(CCN1CCCCC1)C3C(=O)NC1CCCCC1 (centres unmarked) | -44.1%
72 | O=C(COC(=O)c1cc(-c2ccccc2)nc2ccccc12)Nc1ccc2c(c1)OCO2 | 10.7%
73 | Cc1cccc(NC(=O)NC2CC3CCC(C2)N3Cc2ccco2)c1 (centres unmarked) | -2.61%
74 | Cc1cc(NC(=O)CSc2nc(-c3ccc(Cl)cc3)cs2)no1 | -5.45%
75 | COCCn1nnnc1CN(CCc1ccccc1)Cc1cc2cc(OC)ccc2[nH]c1=O | -47.8%
76 | Brc1ccccc1CNCCc1ccc2c(c1)OCO2 | 0.404%
77 | CC1CCC(C)(NS(=O)(=O)OCC(Cl)(Cl)Cl)CC1 (centres unmarked) | -21.7%
78 | O=C(N/C(=C\c1ccc(F)cc1)C(=O)N1CCOCC1)c1ccccc1 | -32%
79 | CCN(CCn1cccn1)Cc1ccccc1OCC(O)CN1CCc2ccccc2C1 (centres unmarked) | -51.5%
80 | O=C(Nc1ccc(C(=O)N2CCCCC2)cc1)c1ccccc1Br | 8.24%
81 | CC1CCC(C(C)C)C(OC(=O)CSc2nc(N)cc(=O)[nH]2)C1 (centres unmarked) | 12.7%
82 | CN(c1ccc(C(=O)N2CCOCC2)cc1)S(=O)(=O)c1cccs1 | 29%
83 | CN1CCc2c(sc3nc(SCC(=O)NCc4ccco4)n(-c4ccccc4)c(=O)c23)C1 | -10.6%
84 | O=C(NCc1ccncc1)/C(=C/c1cccc([N+](=O)[O-])c1)NC(=O)c1ccccc1 | -71%
85 | CN1CC2(C(=O)c3ccccc3)CN(C)CC(C(=O)c3ccccc3)(C1)C2 | -53%
86 | COc1ccc(OC)c(-c2c(=O)n(OCc3ccccc3Br)c3ccccc3[n+]2[O-])c1 | 11.5%
